# Data from paper PMC5540273 (PLoS ONE, 2017).
# Experiments:
# Conditions in all cases: concentration: 1 μM, replicates: in singlicate; n = 1
# [1] = tested on: JAK1(JH2domain-pseudokinase)
# [2] = tested on: JAK2(JH1domain-catalytic)
# [3] = tested on: JAK3(JH1domain-catalytic)
# JNK1 = tested on: T1, JNK1
# T1 construct: gene MAPK8
# JNK2 = tested on: T2, JNK2
# T2 construct: gene MAPK9
# JNK3 = tested on: T3, JNK3
# T3 construct: gene MAPK10
# KIT-autoinhibited = tested on: KIT-autoinhibited
# KIT = tested on: KIT
# LATS1 = tested on: LATS1
# LATS2 = tested on: LATS2
# LCK = tested on: LCK
# LIMK1 = tested on: LIMK1
# LIMK2 = tested on: LIMK2
# LKB1 = tested on: T4, LKB1
# T4 construct: gene STK11
# LOK = tested on: T5, LOK
# T5 construct: gene STK10
# LRRK2 = tested on: LRRK2
# LTK = tested on: LTK
# LYN = tested on: LYN
# LZK = tested on: T6, LZK
# T6 construct: gene MAP3K13
# MAK = tested on: MAK
# 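Note: KINOMEscan kinase panel screen.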
Structure (SMILES),%Inh [1],%Inh [2],%Inh [3],%Inh (JNK1),%Inh (JNK2),%Inh (JNK3),%Inh (KIT-autoinhibited),%Inh (KIT),%Inh (LATS1),%Inh (LATS2),%Inh (LCK),%Inh (LIMK1),%Inh (LIMK2),%Inh (LKB1),%Inh (LOK),%Inh (LRRK2),%Inh (LTK),%Inh (LYN),%Inh (LZK),%Inh (MAK)
CCOc1nccc(-c2c(-c3ccc(F)cc3)ncn2C2CCNCC2)n1 [SB-249175],0%,26%,26%,58%,89%,90.2%,8%,17%,0%,29%,82%,3%,11%,30%,0%,0%,4%,12%,3%,1%
COC(=O)Nc1nc2cc(Oc3ccc(NC(=O)Nc4cccc(SC)c4)cc3)ccc2[nH]1.Cl [GW697999],0%,0%,0%,16%,16%,0%,50%,99.9%,43%,0%,68%,0%,4%,17%,99.4%,18%,0%,24%,23%,14%
O=C(Nc1c(F)cccc1F)c1cc(C(=O)c2ccccc2F)c[nH]1 [GSK1326180],0%,0%,0%,4%,17%,0%,0%,9%,0%,0%,8%,3%,0%,0%,28%,6%,0%,0%,0%,0%
COc1cccc2c(-c3ccncc3)c(-c3ccc(F)cc3)nn12 [GW468513],67%,11%,0%,96%,99.8%,99.9%,0%,8%,0%,8%,23%,0%,0%,0%,0%,48%,28%,0%,0%,27%
NCCC(NC(=O)c1cc(Br)c(-c2ccnc3[nH]ccc23)s1)c1ccccc1.O=C(O)C(F)(F)F.O=C(O)C(F)(F)F (stereo not shown) [GSK1307810],0%,97.1%,98.7%,30%,15%,16%,0%,73%,83%,93%,12%,12%,30%,29%,0%,14%,0%,7%,30%,30%
COc1cccc(CC(=O)N2CCc3cc(-c4cn(C)c5ncnc(N)c45)ccc32)c1 [GSK2608899],0%,0%,0%,4%,16%,3%,11%,100%,0%,10%,34%,0%,35%,4%,98.5%,0%,36%,22%,0%,2%
CCn1cnc2c(NCc3ccccc3)ncnc21 [SKF-96418],24%,40%,5%,11%,0%,0%,9%,0%,0%,0%,0%,0%,0%,25%,5%,0%,0%,0%,34%,0%
O=C(O)C(F)(F)F.O=c1[nH]ccc2nc(N[C@@H]3CCNC3)nc(Nc3cc(Cl)cc(Cl)c3)c12 [GSK2188764],98%,92.2%,100%,36%,7%,25%,2%,73%,42%,59%,0%,19%,13%,43%,70%,97.3%,31%,21%,7%,16%
CSc1ccc(NC2=C(c3ccc(Cl)cc3)C(=O)NC2=O)cc1 [SB-317658],0%,0%,0%,0%,19%,3%,0%,29%,8%,0%,0%,11%,1%,54%,29%,43%,27%,26%,0%,37%
N#CC1(c2cccc(C(=O)Nc3cccc(Oc4ccc5nc(NC(=O)C6CC6)sc5n4)c3)c2)CC1,15%,0%,0%,0%,0%,0%,76%,99.9%,0%,0%,99.3%,6%,0%,0%,95.9%,0%,0%,91.4%,0%,3%
O=C1NC(=O)C(c2ccccc2Cl)=C1Nc1cccc(Cl)c1 [SB-342409],0%,24%,65%,19%,12%,3%,0%,0%,0%,0%,1%,20%,89%,0%,5%,2%,0%,0%,0%,12%
Cc1cc(-c2ccnc(Nc3cccc(C#N)c3)n2)cc(C)c1O [GSK1440913],78%,92.6%,74%,98.9%,77%,99%,0%,49%,0%,0%,18%,14%,42%,86%,17%,0%,0%,20%,0%,36%
CN(C)CCOc1ccc(-c2cc(-c3ccc(Cl)c(O)c3)c(-c3ccncc3)[nH]2)cc1.Cl.Cl [SB-684387],23%,33%,10%,3%,34%,36%,2%,5%,0%,30%,86%,13%,11%,20%,84%,17%,0%,28%,41%,41%
Cc1ccc(O)cc1Nc1ccnc2ccc(C(C)(C)C)cc12 [GW856805],20%,64%,0%,43%,29%,15%,22%,96.9%,0%,0%,98.6%,0%,0%,33%,16%,67%,11%,69%,0%,23%
COc1cc(Nc2ccnc3cc(-c4ccncc4)ccc23)cc(OC)c1OC.Cl [GW494610],0%,12%,0%,49%,54%,37%,0%,76%,0%,0%,98.6%,0%,0%,0%,96.9%,27%,24%,67%,31%,20%
Cn1cc(-c2ccc3c(c2)CCN3C(=O)Cc2cc(F)cc(C(F)(F)F)c2)c2c(N)ncnc21 [GSK2635225],3%,10%,0%,0%,13%,0%,16%,100%,0%,4%,62%,0%,0%,16%,84%,0%,18%,26%,3%,26%
Cc1ccc(NC(=O)c2ccnc(N3CCCCC3)c2)cc1-c1ccc(C(=O)NCC2CC2)cc1 [GW775610],0%,90%,95.2%,42%,43%,28%,8%,87%,0%,0%,29%,0%,0%,34%,79%,0%,15%,0%,0%,13%
COc1ccc(C2=C(Nc3cccc(O)c3)C(=O)NC2=O)cc1 [SB-390766],0%,13%,0%,21%,16%,1%,2%,14%,0%,0%,0%,0%,10%,0%,0%,5%,30%,52%,6%,0%
Cc1ccc(O)cc1Nc1ccnc2cc(-c3ccc(CN4CCCCC4)o3)ccc12 [GW557777],7%,0%,15%,0%,0%,0%,56%,100%,0%,22%,99.7%,6%,8%,0%,17%,19%,0%,95.3%,0%,0%
O=C(Nc1n[nH]c2nc(-c3ccccc3)ccc12)C1CC1 [SB-708999],0%,17%,51%,16%,6%,6%,0%,8%,6%,0%,9%,0%,31%,0%,30%,0%,0%,21%,2%,38%
